Measurements published in the supplement of paper PMC3334620.
Whole data set: some 33,000 sequences, median “E-score (-0.5 to 0.5)” near -0.0059, cut for the highest 2% near 0.26. Many of the other results were omitted from the sample, so the highest values are more common in it than they were.

biological target: T1, Cin5 (UniProt P40917); test: PBM E-score (8-mer binding enrichment) (E-score (-0.5 to 0.5)); higher = stronger / more preferred TF binding; details: protein concentration: 100 nM; construct: GST-full length
T1 sequence: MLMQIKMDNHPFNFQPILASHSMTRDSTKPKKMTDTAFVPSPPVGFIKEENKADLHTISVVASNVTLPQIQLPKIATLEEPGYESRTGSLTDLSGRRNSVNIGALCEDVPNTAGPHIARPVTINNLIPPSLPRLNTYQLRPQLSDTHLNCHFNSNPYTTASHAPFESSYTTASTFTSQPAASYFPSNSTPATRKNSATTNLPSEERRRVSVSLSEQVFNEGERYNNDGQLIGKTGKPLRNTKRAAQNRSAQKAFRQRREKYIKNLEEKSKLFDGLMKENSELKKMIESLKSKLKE
In short: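 Universal all-10-mer Agilent arrays, double-stranded by primer extension on fresh or once-stripped slides, were probed with about 100-200 nM GST-tagged yeast transcription factors made by PURExpress. Fluorescent anti-GST detected bound protein, and masliner normalised the scans. E-scores from the Universal PBM Analysis Suite were given to each ungapped eight-base word pooled with its reverse complement.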

Sequence | PBM E-score
AGCCAGTA | -0.0197
AGATCATA | 0.186
CCCAATAC | -0.00655
AGAATATA | 0.105
AGCTTATC | 0.204
GAATATCA | 0.174
GCATAAAC | 0.115
ACCGAAGA | 0.0871
ATATAATA | 0.303
GAGGTGCA | -0.0183
AGTGGAAA | 0.0448
AGAAGGGC | -0.254
ATTTTACG | 0.271
CATGCTTA | 0.259
ATCGGAAA | 0.0538
AAGCACAT | 0.206

Sequence | PBM E-score
AAATGTAG | 0.101
TAATCATA | 0.326
TACGATGA | 0.12
AGTATTAC | 0.27
GTGACTTA | 0.0722
GCACCGAC | -0.0796
CGTAAAGC | -0.147
GTCTAACA | -0.192
ACCAATAG | -0.123
CCGTAAAC | 0.072
AAGTTGTA | 0.178
AAAGATAT | 0.3
AACGCGCT | -0.0706
CAATCTCG | 0.0199
GACGTCCC | -0.0301
